Where a name gives a salt, the structure may show the parent alone.
What was measured:
Experiment in all cases: Euclidean distance of Cell Painting phenotypic profile (signed KS, 77 features) to DMSO centroid (dimensionless distance); 5 or 10 uM (library dependent); higher = stronger phenotypic change vs DMSO (phenoactivity)
Details in all cases: 48 h
786-O = tested on: 786-O
Method in brief: (§1)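 Library compounds were applied at 10 or 5 uM, depending on the library, with 0.1% DMSO final, for 48 h to five cancer lines and a healthy fibroblast line. After staining, cells were imaged confocally at 20X across 9 fields per well, and Harmony extracted 77 features, each scored as a signed Kolmogorov-Smirnov statistic against vehicle wells on the same plate. Phenoactivity is the Euclidean distance between each profile and the median vehicle profile, with profiles first plate-position corrected, correlation-weighted and averaged over replicates at the top dose.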

A549 = tested on: A549
Method in brief: as §1

DU145 = tested on: DU145
Method in brief: as §1

FB = tested on: FB
Method in brief: as §1

HEPG2 = tested on: HEPG2
Method in brief: as §1

OVCAR4 = tested on: OVCAR4
Method in brief: as §1

## Cc1cc(Nc2ncc(Cl)c(Nc3ccccc3S(=O)(=O)C(C)C)n2)c(OC(C)C)cc1C1CCNCC1 [Ceritinib (LDK378)]
786-O
  Euclidean distance: 6.15
A549
  Euclidean distance: 4.94
DU145
  Euclidean distance: 7.35
FB
  Euclidean distance: 6.34
HEPG2
  Euclidean distance: 4.96
OVCAR4
  Euclidean distance: 5.69

## Nc1ccc(C(=O)O)c(O)c1 [4-Aminosalicylic acid]
786-O
  Euclidean distance: 0.634
A549
  Euclidean distance: 0.798
DU145
  Euclidean distance: 2.33
FB
  Euclidean distance: 0.835
HEPG2
  Euclidean distance: 0.517
OVCAR4
  Euclidean distance: 0.799

## NC(=O)Cc1cccc(C(=O)c2ccccc2)c1N [Nepafenac]
786-O
  Euclidean distance: 1.03
A549
  Euclidean distance: 1.31
DU145
  Euclidean distance: 2.96
FB
  Euclidean distance: 1.25
HEPG2
  Euclidean distance: 1.14
OVCAR4
  Euclidean distance: 0.874

## CC(=O)O[C@H]1C[C@@H]2CC[C@@H]3[C@H](CC[C@@]4(C)[C@H]3C[C@H]([N+]3(C)CCCCC3)[C@@H]4OC(C)=O)[C@@]2(C)C[C@@H]1N1CCCCC1 [Vecuronium Bromide]
786-O
  Euclidean distance: 1.85
A549
  Euclidean distance: 1.53
DU145
  Euclidean distance: 1.34
FB
  Euclidean distance: 1.07
HEPG2
  Euclidean distance: 0.966
OVCAR4
  Euclidean distance: 1.28

## CN(N=O)C(=O)NC1C(O)OC(CO)C(O)C1O (stereo not drawn) [Streptozotocin (STZ)]
786-O
  Euclidean distance: 1.35
A549
  Euclidean distance: 0.706
DU145
  Euclidean distance: 0.768
FB
  Euclidean distance: 1.26
HEPG2
  Euclidean distance: 0.501
OVCAR4
  Euclidean distance: 1.16

## CCCN(CCc1cccs1)[C@H]1CCc2c(O)cccc2C1 [Rotigotine]
786-O
  Euclidean distance: 0.962
A549
  Euclidean distance: 0.896
DU145
  Euclidean distance: 0.662
FB
  Euclidean distance: 0.9
HEPG2
  Euclidean distance: 0.437
OVCAR4
  Euclidean distance: 0.97

## NC12CC3CC(CC(C3)C1)C2 [Amantadine HCl]
786-O
  Euclidean distance: 1.14
A549
  Euclidean distance: 0.94
DU145
  Euclidean distance: 1.01
FB
  Euclidean distance: 0.961
HEPG2
  Euclidean distance: 0.485
OVCAR4
  Euclidean distance: 0.875

## CCn1cc(-c2ccnc3[nH]c(-c4cccc(CN(C)C)c4)cc23)c(-c2ccc(NC(=O)N(C)C)cc2)n1
786-O
  Euclidean distance: 2.56
A549
  Euclidean distance: 2.73
DU145
  Euclidean distance: 2.29
FB
  Euclidean distance: 3.38
HEPG2
  Euclidean distance: 2.7
OVCAR4
  Euclidean distance: 2.8

## Cc1cc(C2CCCCC2)n(O)c(=O)c1 [Ciclopirox]
786-O
  Euclidean distance: 2.74
A549
  Euclidean distance: 2.85
DU145
  Euclidean distance: 2.81
FB
  Euclidean distance: 3.29
HEPG2
  Euclidean distance: 3.45
OVCAR4
  Euclidean distance: 3.51

## O=C(O)COCCN1CCN([C@H](c2ccccc2)c2ccc(Cl)cc2)CC1 [Levocetirizine Dihydrochloride]
786-O
  Euclidean distance: 0.875
A549
  Euclidean distance: 1.39
DU145
  Euclidean distance: 0.783
FB
  Euclidean distance: 1.09
HEPG2
  Euclidean distance: 0.867
OVCAR4
  Euclidean distance: 1.4

## Brc1c(NC2=NCCN2)ccc2nccnc12 [Brimonidine Tartrate]
786-O
  Euclidean distance: 0.514
A549
  Euclidean distance: 0.618
DU145
  Euclidean distance: 0.478
FB
  Euclidean distance: 0.739
HEPG2
  Euclidean distance: 0.644
OVCAR4
  Euclidean distance: 0.833

## CCCCCCCCCCCC1=C(O)C(=O)C=C(O)C1=O [Embelin]
786-O
  Euclidean distance: 1.85
A549
  Euclidean distance: 1.18
DU145
  Euclidean distance: 1.4
FB
  Euclidean distance: 1.6
HEPG2
  Euclidean distance: 1.16
OVCAR4
  Euclidean distance: 1.88

## CN1CCN(c2ccc(C(=O)Nc3n[nH]c4ccc(Cc5cc(F)cc(F)c5)cc34)c(NC3CCOCC3)c2)CC1 [Entrectinib (RXDX-101)]
786-O
  Euclidean distance: 5.06
A549
  Euclidean distance: 3.73
DU145
  Euclidean distance: 4.31
FB
  Euclidean distance: 5.6
HEPG2
  Euclidean distance: 5.43
OVCAR4
  Euclidean distance: 4.97

## OCc1ccc(-c2ccc(-c3ccc(CO)s3)o2)s1
786-O
  Euclidean distance: 2.79
A549
  Euclidean distance: 2.26
DU145
  Euclidean distance: 1.44
FB
  Euclidean distance: 2.66
HEPG2
  Euclidean distance: 4.78
OVCAR4
  Euclidean distance: 5.04

## C[C@H](Oc1cc(-c2cnn(C3CCNCC3)c2)cnc1N)c1c(Cl)ccc(F)c1Cl [(S)-crizotinib]
786-O
  Euclidean distance: 3.79
A549
  Euclidean distance: 3.26
DU145
  Euclidean distance: 2.55
FB
  Euclidean distance: 4.85
HEPG2
  Euclidean distance: 3.67
OVCAR4
  Euclidean distance: 2.78

## CC(=O)Oc1cc(C(F)(F)F)ccc1C(=O)O [Triflusal]
786-O
  Euclidean distance: 1.03
A549
  Euclidean distance: 1.2
DU145
  Euclidean distance: 0.857
FB
  Euclidean distance: 0.956
HEPG2
  Euclidean distance: 0.829
OVCAR4
  Euclidean distance: 1.16

## CN[C@@H]1[C@H](O[C@H]2[C@H](O[C@H]3[C@H](O)[C@@H](O)[C@H](NC(=N)N)[C@@H](O)[C@@H]3NC(=N)N)O[C@@H](C)[C@]2(O)CO)O[C@@H](CO)[C@H](O)[C@H]1O [Dihydrostreptomycin sulfate]
786-O
  Euclidean distance: 0.936
A549
  Euclidean distance: 1.12
DU145
  Euclidean distance: 0.563
FB
  Euclidean distance: 1.25
HEPG2
  Euclidean distance: 0.549
OVCAR4
  Euclidean distance: 1.33

## COc1c(C)c2c(c(O)c1C/C=C(\C)CCC(=O)O)C(=O)OC2 [Mycophenolic acid]
786-O
  Euclidean distance: 2.65
A549
  Euclidean distance: 3.38
DU145
  Euclidean distance: 1.88
FB
  Euclidean distance: 3.04
HEPG2
  Euclidean distance: 2.74
OVCAR4
  Euclidean distance: 3.28

## Cc1cc(C(C)(C)C)c(O)c(C)c1CC1=NCCN1 [Oxymetazoline HCl]
786-O
  Euclidean distance: 1.3
A549
  Euclidean distance: 0.82
DU145
  Euclidean distance: 0.75
FB
  Euclidean distance: 1.1
HEPG2
  Euclidean distance: 1.88
OVCAR4
  Euclidean distance: 0.83

## C[C@@H](O)[C@H]1C(=O)N2C(C(=O)O)=C(S[C@@H]3CN[C@H](C(=O)N(C)C)C3)[C@H](C)[C@H]12 [Meropenem]
786-O
  Euclidean distance: 1.75
A549
  Euclidean distance: 1.63
DU145
  Euclidean distance: 0.873
FB
  Euclidean distance: 1.2
HEPG2
  Euclidean distance: 1.05
OVCAR4
  Euclidean distance: 1.15

## c1coc(CNc2ncnc3[nH]cnc23)c1 [Kinetin]
786-O
  Euclidean distance: 1.36
A549
  Euclidean distance: 1.02
DU145
  Euclidean distance: 0.682
FB
  Euclidean distance: 1.33
HEPG2
  Euclidean distance: 0.627
OVCAR4
  Euclidean distance: 1.72

## CCCC(CCC)C(=O)O [Divalproex Sodium]
786-O
  Euclidean distance: 1.31
A549
  Euclidean distance: 0.566
DU145
  Euclidean distance: 0.425
FB
  Euclidean distance: 0.846
HEPG2
  Euclidean distance: 0.404
OVCAR4
  Euclidean distance: 0.812

## CN(C(=O)c1c(O)c2ccccc2n(C)c1=O)c1ccccc1 [Roquinimex]
786-O
  Euclidean distance: 0.929
A549
  Euclidean distance: 0.796
DU145
  Euclidean distance: 1.13
FB
  Euclidean distance: 1.32
HEPG2
  Euclidean distance: 0.76
OVCAR4
  Euclidean distance: 0.974

## CC(=O)O[C@]1(C(C)=O)CC[C@H]2[C@@H]3C=C(Cl)C4=CC(=O)[C@@H]5C[C@@H]5[C@]4(C)[C@H]3CC[C@@]21C [Cyproterone Acetate]
786-O
  Euclidean distance: 1.3
A549
  Euclidean distance: 0.841
DU145
  Euclidean distance: 0.95
FB
  Euclidean distance: 0.862
HEPG2
  Euclidean distance: 1.95
OVCAR4
  Euclidean distance: 0.974

## O=C(/C=C/c1ccc(O)c(O)c1)OCCc1ccccc1 [Caffeic Acid Phenethyl Ester]
786-O
  Euclidean distance: 1.43
A549
  Euclidean distance: 2.31
DU145
  Euclidean distance: 1.1
FB
  Euclidean distance: 1.78
HEPG2
  Euclidean distance: 1.71
OVCAR4
  Euclidean distance: 1.18

## CCCc1nc(C(C)(C)O)c(C(=O)O)n1Cc1ccc(-c2ccccc2-c2nnn[nH]2)cc1 [Olmesartan]
786-O
  Euclidean distance: 1.21
A549
  Euclidean distance: 0.9
DU145
  Euclidean distance: 1.57
FB
  Euclidean distance: 0.802
HEPG2
  Euclidean distance: 0.353
OVCAR4
  Euclidean distance: 1.32

## Cc1cnc(C(=O)NCCc2ccc(S(=O)(=O)NC(=O)NC3CCCCC3)cc2)cn1 [Glipizide]
786-O
  Euclidean distance: 1.39
A549
  Euclidean distance: 1.31
DU145
  Euclidean distance: 0.684
FB
  Euclidean distance: 1.1
HEPG2
  Euclidean distance: 1.74
OVCAR4
  Euclidean distance: 1.36

## COc1cc2ncnc(Nc3ccc(O)c(Br)c3)c2cc1OC
786-O
  Euclidean distance: 1.36
A549
  Euclidean distance: 1.35
DU145
  Euclidean distance: 1.92
FB
  Euclidean distance: 1.7
HEPG2
  Euclidean distance: 1.64
OVCAR4
  Euclidean distance: 0.933

Reference: the supplement of paper PMC10127200
